Data published in PubChem BioAssay AID588493 (Sanford-Burnham Center for Chemical Genomics, 2011).
In all, about 360,000 compounds went through this assay and about 2,100 (0.58%) were called active. This is one part of a sample in which actives are shown more often than they occur. Unmarked numbers belong to inactive results.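 How the source made its calls: active means inhibition at 20 µM, scaled to each plate's controls, above about 33% (limit read from the data); inactive means the rest.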

The molecules below were run against 26S proteasome non-ATPase regulatory subunit 14 (Homo sapiens) (UniProt O00487) (assay: inhibition of 26S proteasome subunit Rpn11 – biochemical, fluorescence polarization, uHTS, primary screen (AID 588493)). Settings: human 26S proteasome, Ub4-pepOG fluorescence polarization; at 20 µM; active compounds read high; 20S core pre-blocked with epoxomicin.
Chain of 26S proteasome non-ATPase regulatory subunit 14 (Homo sapiens) (O00487 whole entry, looked up): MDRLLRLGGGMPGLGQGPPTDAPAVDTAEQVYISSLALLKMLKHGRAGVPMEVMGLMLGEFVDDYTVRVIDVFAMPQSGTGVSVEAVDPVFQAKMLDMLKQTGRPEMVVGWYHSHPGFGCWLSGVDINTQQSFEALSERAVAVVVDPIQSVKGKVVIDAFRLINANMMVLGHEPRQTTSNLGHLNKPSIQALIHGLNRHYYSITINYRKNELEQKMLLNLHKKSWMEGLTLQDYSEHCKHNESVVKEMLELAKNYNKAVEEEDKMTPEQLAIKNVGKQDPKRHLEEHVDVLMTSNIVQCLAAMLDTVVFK

SMILES | inhibition
CC(Sc1nc2c([nH]c3ccccc32)c(=O)n1C)c1ccccc1 (stereo not drawn) | -0.4%
Cc1c(C=O)n(C)n(-c2ccccc2)c1=O | 8.1%
O=c1cc(CN2CCCCCCC2)c2c(ccc3ccccc32)o1 | 6.4%
CC(=O)Nc1c2c(nn1-c1ccc(C)cc1C)CS(=O)C2 (stereo not drawn) | 1.3%
O=C(Cc1ccc(F)cc1)N1CCN=C1SCc1cccc([N+](=O)[O-])c1 | 3%
COc1cccc(/C=C(/CC(=O)Nc2ccc(N3CCOCC3)cc2)c2nc3ccccc3s2)c1 | 41.7% (active)
COC(=O)c1ccc(CNC(=O)c2ccc3oc(C(C)C)nc3c2)cc1 | -13.2%
N#Cc1c(-c2cccs2)nc(SCC(=O)c2ccc(Br)cc2)[nH]c1=O | 68.3% (active)
O=C(COc1cccc(F)c1)Oc1ccc(C(=O)c2ccccc2)cc1 | 43% (active)
O=C(CN1CCCC1)Nc1sc2c(c1C(=O)Nc1ccccc1)CCCC2 | -13.4%
COc1ccc(NC(=O)Cn2c(-c3ccc(OC)cc3)cn(-c3ccc(C)cc3)c2=O)cc1 | 43.4% (active)
Cc1ccsc1/C=C1\SC(N2CCOCC2)=NC1=O | -7.5%
CCCc1nc(-c2cc3cc(C)ccc3[nH]c2=O)no1 | -0.2%
CC(C)CC1C(=O)N(Cc2cn(CC3CCCCC3)nn2)CCS(=O)(=O)N1Cc1ccc(-c2ccc(Cl)cc2)cc1 (stereo not drawn) | -2.7%
C#CCNc1nc(C(C)C)nc2c1nnn2Cc1ccccc1F | -3.7%
O=C(O)C1C2C=CC(O2)C1C(=O)NCCc1cccc(Cl)c1 (stereo not drawn) | 1%
COCCCn1c(CCC(=O)O)ccc1-c1ccc(F)cc1 | 6.6%
Cc1nnc(SC(C)C(=O)c2c[nH]c3ccccc23)n1C1CC1 (stereo not drawn) | -0.9%
COC(=O)c1ccc(OCC(=O)NC(C)(C)C)cc1 | 62.8% (active)
CCOC(=O)C1(Cc2cccc(OC)c2)CCCN(C(=O)CCSC)C1 (stereo not drawn) | 5.4%
COc1ccc(-c2nc3n(c2Br)CCC3)cc1 | 6.5%
CCOc1ccc2oc(C(=O)N(CC)CC(=O)Nc3ccc(NC(C)=O)cc3)c(C)c2c1 | 8.2%
Cc1ccc(-c2nnc(-c3ccc(NC(=O)c4cccs4)cc3)o2)cc1 | 149% (active)
CC(C)S(=O)(=O)c1csc(NC(=O)Nc2ccc(Cl)cc2)c1Cl | 1.6%

SMILES | inhibition
COc1ccc(-c2ccnc(SCC(=O)N3CCOCC3)n2)cc1 | -4%
Cc1ccc2[nH]c(C(=O)O)c(NC(=O)c3ccccc3[N+](=O)[O-])c2c1 | 3.4%
COC(=O)C1=C(C)NC(=O)/C1=C/c1ccc(CNS(=O)(=O)c2ccc(C)cc2)o1 | -0.8%
CCC(C)Sc1nc(C)nc2c1c(=O)n(C)c(=O)n2C (stereo not drawn) | 2%
CCCOc1ccc(Cn2c(O)cc(=O)[nH]c2=O)cc1 | 65.3% (active)
COc1ccc(CNC(=O)C(C)n2nc(C)c3c(C)n(-c4ccccc4)nc3c2=O)c(OC)c1 (stereo not drawn) | 0%
COCCCN1C(=O)c2ccc(C(=O)OCC(=O)NCc3ccccc3OC)cc2C1=O | 3.9%
CCN(CC)C(=O)CSc1nc2ccccc2n1CC(=O)N1CCN(c2ccccc2OC)CC1 | 34.8% (active)
Cc1ccc(NC(=O)COc2ccc(/C=N\NC(=O)c3cccnc3)cc2)cc1C | 91% (active)
CCOC(=O)CSc1nnc(CNC(=O)Cc2ccccc2)n1-c1ccccc1OC | 0.1%
COc1ccc(Cl)cc1N(CC(=O)N/N=C/c1ccc(OCC(N)=O)cc1)S(C)(=O)=O | -5.6%
C=CCn1c(SCC(=O)NCc2ccccc2)nnc1-c1cc(Br)ccc1O | 37.3% (active)
CCc1noc(C)c1C(=O)N1CCN(S(=O)(=O)c2cccc(C(F)(F)F)c2)CC1 | 0%
COc1ccc(C(=O)NCc2ccc(Cl)cc2)cc1S(=O)(=O)N1CCCC1 | -4.5%
CC(=O)CSc1nc(CCc2ccccc2)c(C#N)c(=O)[nH]1 | -4.6%
O=[N+]([O-])c1cc(S(=O)(=O)Nc2cccc(Cl)c2)ccc1N=Nc1c(O)[nH]c2ccccc12 | -18%
CC(C)CC1C(=O)N(Cc2cn(Cc3ccco3)nn2)CCS(=O)(=O)N1Cc1ccc(-c2ccc(Cl)c(Cl)c2)cc1 (stereo not drawn) | 59.9% (active)
C=CCn1c(SCC(=O)NC(=O)Cc2ccccc2)nc2ccccc2c1=O | 0.5%
CC1(c2ccccc2)NC(=O)N(CC(=O)N2CC(=O)Nc3ccccc32)C1=O (stereo not drawn) | -0.8%
CCOC(=O)c1cc(-c2sc(NC(=O)c3ccccc3)nc2C)n(Cc2ccccc2)n1 | 5.8%
O=C(O)CCCCOn1ccnc1 | -5.3%
COc1cc(OC)cc(C(=O)Nc2ncc3c(n2)CC(C)(C)CC3=O)c1 | 1.2%
Cn1nnnc1SCC(=O)Nc1ccccc1C(=O)NC1CC1 | 5.5%
O=C(OCc1cc(Cl)ccc1OC(F)F)c1cccnc1 | 9.5%
